Assay results as given in the supplement of paper PMC12636033.
± gives the standard deviation of the averaged measurements. In all, about 33,000 sequences were measured (“E-score (rank enrichment, -0.5 to 0.5)”: median about -0.0068, highest 2% from about 0.24 on). The sample as a whole holds a higher share of the highest values than the screen did.

system: muMax20 (Max(13-93) K31hArg/K57hArg, M65Nle); assay: PBM 8-mer E-score (E-score (rank enrichment, -0.5 to 0.5)); higher = stronger preferential binding
Protocol: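 Protein binding microarray (universal PBM chip covering all 10-mers in fixed probe flanks) with chemically synthesized human Max(13-93) bHLH-LZ analogs (not full-length Max) bearing noncanonical residues (hArg, Tha, Aib, Nle at 65) and aromatic Cys staples. Read-out per 8-mer (and its reverse complement): E-score (rank-based enrichment, -0.5 to 0.5) and Z-score of median probe intensity.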

Row | Sequence | PBM 8-mer E-score
1 | GAAACACA | 0.0586 ± 0.066
2 | GTTATAAA | 0.239 ± 0.037
3 | ACTCTGAG | -0.217 ± 0.068
4 | GACGTGGC | -0.0512 ± 0.032
5 | CCATCATA | 0.0385 ± 0.12
6 | CGAGCAGC | -0.0303 ± 0.083
7 | TAATCTGA | -0.0143 ± 0.051
8 | AAAGATAC | 0.145 ± 0.05
9 | GCTCTTTA | 0.0129 ± 0.059
10 | AATAATAG | 0.263 ± 0.024
11 | CATTTCAA | 0.217 ± 0.053
12 | CGTGTGTA | 0.28 ± 0.017
13 | ATCAAAAG | 0.0605 ± 0.033
14 | AATTGGGC | 0.0726 ± 0.029
15 | AATGCTGA | 0.088 ± 0.064
16 | CACACGTA | 0.125 ± 0.018
17 | GACGGATA | -0.139 ± 0.049
18 | GACCCAAC | -0.034 ± 0.061
19 | AATAATAA | 0.277 ± 0.011
20 | TATTTCAA | 0.257 ± 0.016
21 | GATGTTTA | 0.0668 ± 0.12
22 | CGATATAG | 0.044 ± 0.12

Row | Sequence | PBM 8-mer E-score
23 | AACATTGG | -0.0243 ± 0.2
24 | CTTTCGGC | -0.149 ± 0.041
25 | GAAACAAC | 0.00284 ± 0.071
26 | AAATATAT | 0.2435 ± 0.0013
27 | ACACGCGA | 0.15 ± 0.0033
28 | CGAGTTTC | 0.112 ± 0.043
29 | CTCTACCC | 0.0459 ± 0.077
30 | GTGTGATA | 0.154 ± 0.018
31 | ATGTCCGC | -0.126 ± 0.088
32 | AACATGTA | 0.256 ± 0.028
33 | CTTTAGGC | -0.158 ± 0.011
34 | CCACGTAG | -0.156 ± 0.06
35 | AACAAGAT | 0.22 ± 0.029
36 | AGTTGGGG | 0.0207 ± 0.062
37 | CTGAGCAG | -0.139 ± 0.067
38 | ATCCAGAT | 0.0236 ± 0.27
39 | CCTTGTAG | -0.0398 ± 0.016
40 | AAAAGCAC | 0.162 ± 0.061
41 | GGTTTGTA | -0.00997 ± 0.022
42 | ATTCCACA | 0.101 ± 0.1
43 | CTATGGTC | -0.125 ± 0.061
44 | CAACAATG | 0.137 ± 0.096

Row | Sequence | PBM 8-mer E-score
45 | TACTTCTA | 0.272 ± 0.091
46 | AGGGCGAT | -0.119 ± 0.015
47 | GTAATTTA | 0.0797 ± 0.016
48 | ACATGTAG | 0.255 ± 0.05
49 | AAACGCGA | 0.0862 ± 0.15
50 | ACATGTTC | 0.1643 ± 0.00078
51 | GATTGCCA | -0.0436 ± 0.034
52 | CCTCGGTA | -0.295 ± 0.042
53 | GCGTGGTA | 0.148 ± 0.095
54 | CCTATATC | -0.0516 ± 0.071
55 | ATTCCCCA | 0.209 ± 0.066
56 | ACGACACA | -0.0466 ± 0.022
57 | AAGAACTC | -0.0481 ± 0.11
58 | GAAATACA | 0.132 ± 0.063
59 | AGGAACTA | -0.0068 ± 0.0036
60 | ACCGCCCC | 0.0617 ± 0.15
61 | CGCTGATA | -0.0375 ± 0.12
62 | ACAAAGAT | 0.137 ± 0.027
63 | ACGCGTGA | 0.148 ± 0.14
64 | AAAAGGCC | 0.294 ± 0.089
65 | CAAGGATA | 0.00143 ± 0.082
66 | CGTGTATC | 0.238 ± 0.025

Row | Sequence | PBM 8-mer E-score
67 | CTTATTAC | 0.101 ± 0.014
68 | GACATGTC | -0.00641 ± 0.13
69 | ACTATAGG | 0.0643 ± 0.011
70 | ACCCCGAG | -0.142 ± 0.045
71 | AACCTAAC | 0.00712 ± 0.17
72 | CCGGCCCG | -0.259 ± 0.054
73 | ATATCATG | 0.175 ± 0.056
74 | CCCCGCCC | 0.322 ± 0.043
75 | GTATAGTA | 0.227 ± 0.0046
76 | TGAAATCA | 0.102 ± 0.042
77 | AGTATCTA | 0.344 ± 0.011
78 | CAGGCTCA | -0.0417 ± 0.019
79 | CAAGAAGG | 0.158 ± 0.048
80 | CATTAGAA | 0.0939 ± 0.015
81 | CATATATA | 0.271 ± 0.095
82 | GATGTGAC | -0.206 ± 0.059
83 | AATGCATT | 0.348 ± 0.072
84 | AGATCTTC | -0.15 ± 0.053
85 | AACTCAGT | -0.0615 ± 0.032
86 | ACACGCGG | 0.246 ± 0.046
